± gives the standard deviation.
system: EfPiwi piRISC loaded with L1MC piRNA (26 nt); test: pre-steady-state target cleavage rate (min^-1); auxiliary factor: 500 nM Ephydatia muelleri Gtsf1; guide: L1MC piRNA 5'p-UAACUAAAUACUAUGCAAGCUGUAGG; MIWI and MILI are mouse PIWI proteins and EfPiwi is from a freshwater sponge; tags in brackets are library labels; higher = faster piRNA-guided slicing of the target
Summary of the method: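 Cleave-'n-Seq: a transcribed, DNA-blocked target RNA library (0.1 nM) was mixed with 1 nM active affinity-purified piRISC carrying one synthetic guide, with or without 500 nM GTSF1 partner protein, in HEPES–potassium acetate buffer at 33 °C for 0–8 or 0–960 min. Uncleaved targets were sequenced and normalised to depth and to weakly complementary targets. Three trials were pooled, and k3 was capped at 0.0001 min^-1. The pre-steady-state cleavage rate came from a burst-and-steady-state fit.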

Sequence	pre-steady-state target cleavage rate
UCCUGCUACAGCUUGCAUAGUAUUUGGUUA	0.00556 ± 0.0012
UCCUCCUACUCCUUGCAUAGUAUUUAGUAA	0.00518 ± 0.0033
UCCUGGAAGAGCUUGCAUAGUAUUUUGUUA	0.00497 ± 0.0026
UCCUGGAACAGCUUGCAUAGUAUUCAGUUA	0.00333 ± 0.0018
UCCUGGUACAGCUUGCAUAGUAUUUUCUAA	0.0055 ± 0.0029
UCCUGGAUCAGCUUGACAUAGUAUUUAGUUA	0.014 ± 0.0043
UCCUGGAUCUGGUUGCAUAGUAUUUAGUUA	0.0604 ± 0.015
UCCUCGUACAGCUUGGAUAGUAUUUAGUUA	0.0441 ± 0.0092
UCCUCCUACAGCUUGCAAAGUUUUUAGUUA	0.00281 ± 0.0022
UCCUGGAACAGCUUGGCAUAGUAUUUAGUUA	0.0094 ± 0.0031
UCCUGGAACAGGUUGCAUAGUAUUUAGUUA	0.0388 ± 0.0088
UCCUGGAUCUGCUUGCAUAGUUUUUAGUUA	0.00787 ± 0.0041
UCCUGGAACAGCUUGCAUAGUACUUUAGUUA	0.00922 ± 0.0033
UCCUGGUACAGCAAGCAUAGUAUUUAGUUA	0.00653 ± 0.0021
UCCUGGAACAGCUUGCUUAGUAUUUUGUUA	0.00494 ± 0.0028
UCCUGGAUGAGCUAGCAUAGUAUUAAGUUA	0.00293 ± 0.0024
UCCUGCUACUGCUUGCUUAGUAUUUAGUUA	0.0076 ± 0.0022
UCCUGCUACAGCUUUGCAUAGUAUUUAGUUA	0.0161 ± 0.0053
UCCUGGUUCAGCUAGCAUAGUAUUUAGUUA	0.0263 ± 0.0083
UCCUGGAUGUGCUUCGCAUAGUAUUUAGUUA	0.0132 ± 0.0048

Sequence	pre-steady-state target cleavage rate
UCCUCCUACAGCUUGCAUAGUAUUAUAGUUA	0.00777 ± 0.0033
UCCUCCGACAGCUUGCAUAGUAUUUAGUUA	0.101 ± 0.026
UCCUGGAUCAGCUUGCAUAGAAUUUAGUUA	0.00327 ± 0.0015
UCCUGGAACAGCUUUCAUAGUAUUUAGUUA	0.00631 ± 0.0025
UCCUGGAUGUGUCUUGCAUAGUAUUUAGUUA	0.113 ± 0.038
UCCUCCUACAGCAUGCAUACUAUUUAGUUA	0.00724 ± 0.0028
UCCUGCUUCAGCUUGCAUAGUAUUUAGUUA	0.103 ± 0.025
UCCUCGUACAGCUUGCAUAGUAUAUAGUUA	0.0103 ± 0.0042
UCCUGCGACAGCUUGCAUAGUAUUUAGUUA	0.0339 ± 0.0075
UCCUGGAAGAGCUUGCAUAGUAUUUAGUUA	0.0725 ± 0.016
UCCUGGAUCACUUGCAUAGUAUUUAGUUA	0.0567 ± 0.014
UCCUGGAUGUCGAUGCAUAGUAUUUAGUAA	0.00329 ± 0.0032
UCCUGGAUGAGCUUGCAUAGUAUUUAGUUC [g2:g21:cont:t1C]	0.039 ± 0.01
UCCUGGUACAGCAUGCAUAGUUUUUAGUUA	0.0046 ± 0.0027
UCCUGGAUCAGCUUGCAUAGUAUUUAUUUA	0.00293 ± 0.0028
UCCUGGAUGAGCUUGCAUAGUAUGUUAGUUA	0.00879 ± 0.0036
UCCUGGAUGUGCUUGCAUAGUGUUUAGUUA	0.0123 ± 0.0051
UCCUGCUACAGCUUGGAUAGUAUAUAGUUA	0.0128 ± 0.0037
UCCUCCUACAGCUUGCAUAGUAUUUUAGUUA	0.0456 ± 0.014
UCCUGGAUGUGCUUGCAUAGUAUAUUAGUUA	0.0043 ± 0.0034

From the supplement of paper PMC10338343
